Broadly, the AC50 is the concentration giving half of the maximal activity seen.

Each structure is given as a SMILES string. Inconclusive results are not listed. Calls of active or inactive are those of the source. Rule for the calls: active = hit-call score of the fitted dose curve at least 0.9, where 1 is the maximum; inconclusive = response in the unintended direction; inactive = score below 0.9.

Nuclear receptor subfamily 4 group A member 2 (Homo sapiens), sequence (P43354 whole entry, looked up): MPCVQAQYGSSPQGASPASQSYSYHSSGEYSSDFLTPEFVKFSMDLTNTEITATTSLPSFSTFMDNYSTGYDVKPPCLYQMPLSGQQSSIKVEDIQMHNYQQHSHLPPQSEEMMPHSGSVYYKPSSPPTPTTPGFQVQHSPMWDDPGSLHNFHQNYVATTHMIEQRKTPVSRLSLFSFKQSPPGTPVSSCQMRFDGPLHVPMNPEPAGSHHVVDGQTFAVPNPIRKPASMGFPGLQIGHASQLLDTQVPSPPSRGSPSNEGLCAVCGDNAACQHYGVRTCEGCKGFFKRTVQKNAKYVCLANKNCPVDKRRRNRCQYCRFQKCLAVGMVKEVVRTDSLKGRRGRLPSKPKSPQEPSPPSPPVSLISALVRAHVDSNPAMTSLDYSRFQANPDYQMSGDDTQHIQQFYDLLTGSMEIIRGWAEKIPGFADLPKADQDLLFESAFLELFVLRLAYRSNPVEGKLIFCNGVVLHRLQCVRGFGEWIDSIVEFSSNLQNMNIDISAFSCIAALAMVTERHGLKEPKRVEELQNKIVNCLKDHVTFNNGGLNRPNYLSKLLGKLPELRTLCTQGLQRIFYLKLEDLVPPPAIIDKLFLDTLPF

In this assay the target is Nuclear receptor subfamily 4 group A member 2 (Homo sapiens) (UniProt P43354). In words: ATG_NURR1_TRANS: Attagene TRANS-FACTORIAL HepG2 Assay for human Nuclear Receptor Related Protein 1 (NURR1) (AID 2282985). The settings on record: HepG2 Attagene TRANS reporter, mRNA readout. The method, then:
ATG_TRANS is a cell-based, multiplexed-readout assay that uses HepG2, a human liver cell line, with measurements taken at 24 hours after chemical dosing in a 24-well plate.ATG_NURR1_TRANS is one of 30 assay component(s) measured or calculated from the ATG_TRANS assay. It is designed to make measurements of mRNA induction, a form of inducible reporter, as detected with fluorescence intensity signals by Reverse transcription polymerase chain reaction (RT-PCR) and Capillary electrophoresis technology.Data from the assay component ATG_NURR1_TRANS was analyzed into 1 assay endpoint. This assay endpoint, ATG_NURR1_TRANS, was analyzed in the positive analysis fitting direction relative to DMSO as the negative control and baseline of activity. Using a type of inducible reporter, measures of mRNA for gain-of-signal activity can be used to understand the reporter gene at the transcription factor-level as they relate to the gene NR4A2. Furthermore, this assay endpoint can be referred to as a primary readout, because this assay has produced multiple assay endpoints where this one serves a reporter gene function. To generalize the intended target to other relatable targets, this assay endpoint is annotated to the nuclear receptor intended target family, where the subfamily is orphan.
Human liver HepG2 cells are transiently transfected with multiple reporter transcription units (MRTUs) in 6-well plates using FuGene 6 reagent (Roche; 3 ml FuGene/1 mg DNA). The MRTU constructs are regulated by a cis-regulating element (promoter). […] A major difference between the CIS and TRANS system is that in CIS activities of endogenous TFs are measured, whereas the TRANS assay evaluates changes in activities of exogenous, chimeric NR-Gal4 proteins. […] At the end of 24 hour incubation, total RNA was isolated using TriZol reagent (Invitrogen). The isolated RNA is then reverse-transcribed using oligo(dT) primer and Mo-MLV reverse transcriptase (Invitrogen) with DNAse I (Ambion) treatment for 30 min. The one-tenth of the produced cDNA was amplified by PCR using Taq DNA polymerase (Invitrogen) and two reporter sequence-specific primers. The PCR products were fluorescently labeled by primer extension with 6-arboxyfluorescein (6-FAM) 5'-labeled reporter sequence-specific primer (2 min at 95 C, 20 s at 68 C and 10 min at 72 C) and these products were digested with 5U of HpaI (New England Biolabs) for 2h at 37 C. The fragments were purified using Qiaquick PCR columns (Qiagen), analyzed on an ABI 3130xL genetic analyzer (Applied Biosystems) with peak positions identified by using a set of X-rhodamine (ROX)-labeled MapMarker1000 molecular weight standards (BioVentures). The raw capillary electrophoresis data was processed using Attagraph software (Attagene).
Consider `CCOc1cccc(-n2cc(C(=O)N3CCN(c4cc(C(=O)O)c5ccccc5c4)CC3)nc2-c2ccc(C)cc2)c1`, for which the concentration at half-maximal activity (AC50) is 45 µM (active).
As for `CCc1cc(SCc2sc(-c3ccc(C(F)(F)F)cc3)nc2CN2CCN(c3ccc(OC)cc3)CC2)ccc1OCC(=O)O`, the molecule was classed as inactive.
Turning to `CNS(=O)(=O)c1cc(C(=O)N2CCC(CCN3C4CCC3CC(n3c(C)nc5ccccc53)C4)(c3cccc(F)c3)CC2)c(Cl)cc1F` (stereo not given), the call was inactive.
`COc1cccc(-c2ccc(/C=C\CN3CCCCCC3)cc2Cl)c1`: the molecule was called inactive.
Take `Cn1c(=O)c2c(ncn2C)n(C)c1=O`: the outcome was inactive.
As to `CC(C)c1cccc(C(C)C)c1N1C(=O)c2ccc(O)cc2C1=O`, the call was inactive.
For the molecule `CC(O)CN(CCN(CC(C)O)CC(C)O)CC(C)O` (stereo not given), the call was inactive.
Take `O=C(CCCCCCCCc1cccnc1)N1CCC(C=C(c2ccccc2)c2ccccc2)CC1`: the molecule was classed as inactive.
Regarding `Clc1nc(Cl)c(Cl)c(Cl)c1Cl`, the call was inactive.
As to `Nc1ccc(Nc2ccccc2)cc1`, the molecule was classed as inactive.
Still for that read-out and setting: as for `CCCCC(CC)COC(=O)CCCCCCCCC(=O)OCC(CC)CCCC` (stereo not given), the entry is “inactive”; as for `O=C1CCC(N2C(=O)c3ccccc3C2=O)C(=O)N1` (stereo not given), “inactive”.
As to `C[C@](N)(Cc1ccc(O)c(O)c1)C(=O)O`, the call was inactive.
For the molecule `CC[C@H](C)C(=O)O[C@H]1C[C@@H](C)C=C2C=C[C@H](C)[C@H](CC[C@@H]3C[C@@H](O)CC(=O)O3)[C@H]21`, the result was inactive.
For `COc1ccc2sc(C(=O)Nc3nnn[nH]3)c(OC(C)C)c2c1`, the outcome was inactive.
The same measure, in the same setting: as for `C=CC(=C)CCC=C(C)C`, the entry is “inactive”; as for `Cc1ccc(S(=O)(=O)O)cc1C`, “inactive”.
Same read-out and setting: in the case of `C=CCCCCCCCCC(=O)O` it was “inactive”.
For the molecule `CCNc1ccccc1`, the call was inactive.
With `O=c1[nH]c2ccc(S(=O)CCN3CCC(Cc4ccc(F)cc4)CC3)cc2o1` (stereo not given), the outcome was inactive.
Take `CC[C@H]1CC[C@H](NCc2cc3c(cc2OC)[C@H]2C[C@H]2C(=O)N3C)[C@H](c2ccccc2)N1`: the molecule was called inactive.
For the molecule `O=c1n(CC2CO2)c(=O)n(CC2CO2)c(=O)n1CC1CO1` (stereo not given), the call was inactive.
On to `Fc1ccccc1[C@@H](F)COC1CCC(Nc2ncnc3[nH]ncc23)CC1` (stereo not given in full), for which the call was inactive.
Same read-out and setting: as for `COC(=O)c1ccccc1O`, the entry is “inactive”.
`CCCCCCc1ccc(O)cc1O`: the molecule was called inactive.
For `Nc1cccc(N)c1`, the call was inactive.
As to `COC(=O)c1c(Cl)c(Cl)c(C(=O)OC)c(Cl)c1Cl`, the molecule was classed as inactive.
On to `CN(C)c1ccc(Cc2ccc(N(C)C)cc2)cc1`, for which the AC50 was 49.1 µM (active).
Consider `CCCN(C1CCN(C(=O)C2CCNCC2)CC1)[C@@H]1CCc2ccc(OC)cc2C1`, for which the molecule was classed as inactive.
On the same count and under the same terms, as for `CNCc1ccc(NC(=O)c2c[nH]c3c2C(=O)CCC3)cc1`, the entry is “inactive”; as for `CCCC(=O)OCC`, “inactive”; as for `O=C(NS(=O)(=O)/C=C/c1ccccc1)c1ccc(F)cc1Cl`, “inactive”.
Consider `CC(C)=CCCC(C)=CC=O`, for which the half-maximal activity concentration (AC50) was 100 µM (active).
In the case of `CCOCCOCCOCCO`, the call was inactive.
`CCN(C(=O)c1cc(C)cc(OC[C@H](C)Nc2ccncc2)c1)C(C)C`: the call was inactive.
Consider `CC1(C)C(=O)N(Br)C(=O)N1Br`, for which the molecule was classed as inactive.
For the molecule `CCOC(=O)CC(CC(=O)OCC)(OC(C)=O)C(=O)OCC`, the molecule was called inactive.
`COCCOCCOCCOC`: the result was inactive.
Regarding `CCOC(=O)COc1ccc2c(c1)CC(NCC(O)c1cccc(Cl)c1)CC2` (stereo not given), the result was inactive.
As for `O=C1CCCCCN1`, the result was inactive.

The values above are taken from PubChem BioAssay (EPA / NIEHS).
